Test results as given in PubChem BioAssay (NCATS).
Values joined by “and” are separate entries in the source; they are usually repeats but may differ in a detail not shown here. Equal values may be shown once. Records with an inconclusive call do not appear. Active and inactive are the calls of the source. The call rests on the fitted dose curve; in most records, active means well fitted curve in the direction sought with a large enough effect; inconclusive means small, poorly fitted or top-dose-only effect, or another doubt; inactive means no such curve, though single readings can be large; an effect the other way counts as inactive or inconclusive.

Assays:
[1] = system: NIH3T3; test: Cytotoxic Profiling of Annotated Libraries Using Quantitative High-Throughput Screening (AID 1296008); conditions: Five cell lines viability, CellTiter-Glo ATP luminescence, 48-72 h; max response: stronger effect = lower value; further: nearly all actives have a fitted effect of over 60% in size
Method in brief: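 Cytotoxicity was measured as CellTiter-Glo ATP luminescence, read after 10 min at room temperature. Compound treatment of the cells lasted 48 or 72 hr at 37 degrees Celsius in a qHTS format.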

[2] = system: HACAT; test: qHTS assay to identify novel small-molecules to repurpose for Merkel cell carcinoma treatment (AID 1296009); conditions: MCC and control cell lines, CellTiter-Glo viability, 72 h; at 44.8 µM (top of the series) unless noted; further: nearly all actives have a fitted effect of over 60% in size
Method in brief: (§1)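 Cell viability measured by CellTiter-Glo following 72 hr compound treatment at 37 degree celsius, with NPC and MIPE libraries tested in 8- and 11-point concentration series.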

[3] = system: MCC-13; test: as above; conditions: MCC and control cell lines, CellTiter-Glo viability, 72 h; series mostly up to 46 µM
Method in brief: as §1

[4] = system: MCC-26; test: as above; conditions: MCC and control cell lines, CellTiter-Glo viability, 72 h; series mostly up to 46 µM
Method in brief: as §1

[5] = system: MKL-1; test: as above; conditions: MCC and control cell lines, CellTiter-Glo viability, 72 h; series mostly up to 46 µM
Method in brief: as §1

[6] = system: MKL-2; test: as above; conditions: MCC and control cell lines, CellTiter-Glo viability, 72 h; series mostly up to 46 µM
Method in brief: as §1

[7] = system: WaGa; test: as above; conditions: MCC and control cell lines, CellTiter-Glo viability, 72 h; series mostly up to 46 µM
Method in brief: as §1

[8] = system: C33A; test: Primary qHTS to identify gynecologic anti-cancer compounds using libraries of approved drugs and bioactive compounds (AID 1345084); conditions: Gynecologic cancer cell panel viability, ATPlite luminescence, 48 h; series mostly up to 57.5 µM; further: nearly all actives have a fitted effect of over 55% in size
Method in brief: (§2)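 ATP-based viability (ATPlite), 1,000 cells/well, 16 h pre-incubation, 48 h compound at 37 C, 5% CO2, 15 min RT before read.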

[9] = system: CAOV3; test: as above; conditions: Gynecologic cancer cell panel viability, ATPlite luminescence, 48 h; series mostly up to 57.5 µM
Method in brief: as §2

[10] = system: CASKI; test: as above; conditions: Gynecologic cancer cell panel viability, ATPlite luminescence, 48 h; series mostly up to 57.5 µM
Method in brief: as §2

[11] = system: Es-2; test: as above; conditions: Gynecologic cancer cell panel viability, ATPlite luminescence, 48 h; series mostly up to 57.5 µM
Method in brief: as §2

[12] = system: HeLa; test: as above; conditions: Gynecologic cancer cell panel viability, ATPlite luminescence, 48 h; series mostly up to 57.5 µM
Method in brief: as §2

[13] = system: Hek293T; test: as above; conditions: Gynecologic cancer cell panel viability, ATPlite luminescence, 48 h, control line for the selectivity index; series mostly up to 57.5 µM
Method in brief: as §2

[14] = system: JEG-3; test: as above; conditions: Gynecologic cancer cell panel viability, ATPlite luminescence, 48 h; series mostly up to 57.5 µM
Method in brief: as §2

[15] = system: OV90; test: as above; conditions: Gynecologic cancer cell panel viability, ATPlite luminescence, 48 h; series mostly up to 57.5 µM
Method in brief: as §2

[16] = system: PA-1; test: as above; conditions: Gynecologic cancer cell panel viability, ATPlite luminescence, 48 h; series mostly up to 57.5 µM
Method in brief: as §2

[17] = system: SKOV3; test: as above; conditions: Gynecologic cancer cell panel viability, ATPlite luminescence, 48 h; series mostly up to 57.5 µM
Method in brief: as §2

[18] = system: UISO; test: qHTS assay to identify novel small-molecules to repurpose for Merkel cell carcinoma treatment (AID 1296009); conditions: MCC and control cell lines, CellTiter-Glo viability, 72 h; series mostly up to 46 µM; further: nearly all actives have a fitted effect of over 60% in size
Method in brief: as §1

[19] = system: HEK293T; test: as above; conditions: MCC and control cell lines, CellTiter-Glo viability, 72 h; at 44.8 µM (top of the series) unless noted
Method in brief: as §1
On the % scale 0 is the no-effect control and ±100 the full control effect; potency means the concentration at half of the fitted maximal effect.

Oc1ccc(O)cc1
inactive: max response [1] -10.8% | outcome [2] | Potency [3] | Potency [4] | Potency [8] | Potency [9] | Potency [10] | Potency [11] | Potency [12] | Potency [13] | Potency [14] | Potency [15] | Potency [16] | Potency [17]
active: Potency [5] 5.31 µM | Potency [6] 4.73 µM | Potency [7] 1.88 µM

CC(C)n1nc(-c2cc3cc(O)ccc3[nH]2)c2c(N)ncnc21
active: Potency [1] 2.37 µM and 1.16 µM | Potency [3] 16.8 µM | Potency [4] 11.9 µM | Potency [5] 10.6 µM | Potency [6] 8.41 µM | Potency [18] 9.44 µM | Potency [7] 2.99 µM | Potency [8] 0.794 µM | Potency [9] 1.58 µM | Potency [10] 8.91 µM and 15.8 µM | Potency [11] 3.16 µM and 2.24 µM | Potency [12] 17.8 µM and 14.1 µM | Potency [13] 3.98 µM | Potency [15] 5.01 µM and 2.82 µM | Potency [16] 4.47 µM | Potency [17] 1 µM and 631 nM
inactive: Potency [14]

C[C@]12C=CC(=O)C=C1[C@@H](F)C[C@@H]1[C@@H]2[C@@H](O)C[C@@]2(C)[C@H]1CC[C@]2(O)C(=O)CO
inactive: max response [1] -3.51% | Potency [3] | Potency [4] | Potency [5] | Potency [6] | Potency [18] | Potency [7] | Potency [8] | Potency [9] | Potency [10] | Potency [11] | Potency [12] | Potency [13] | Potency [14] | Potency [15] | Potency [16] | Potency [17]

CNC(=O)CN(CCN(CCN(CC(=O)[O-])CC(=O)NC)CC(=O)[O-])CC(=O)[O-].O.[Gd+3]
inactive: max response [1] -1.76% | outcome [19] | Potency [3] | Potency [4] | Potency [5] | Potency [6] | Potency [18] | Potency [7] | Potency [8] | Potency [9] | Potency [10] | Potency [11] | Potency [12] | Potency [13] | Potency [14] | Potency [15] | Potency [16] | Potency [17]

Cc1onc(-c2c(Cl)cccc2Cl)c1C(=O)N[C@@H]1C(=O)N2[C@@H]1SC(C)(C)[C@@H]2C(=O)O
inactive: max response [1] -14.9% and -2.17% | outcome [19] | Potency [3] | Potency [4] | Potency [5] | Potency [6] | Potency [18] | Potency [7] | Potency [8] | Potency [9] | Potency [10] | Potency [11] | Potency [12] | Potency [13] | Potency [14] | Potency [15] | Potency [16] | Potency [17]

CCOC(=O)[C@H](CCc1ccccc1)N[C@@H](C)C(=O)N1Cc2ccccc2C[C@H]1C(=O)O
inactive: max response [1] -19.6% | outcome [2] | Potency [3] | Potency [8] | Potency [9] | Potency [10] | Potency [11] | Potency [12] | Potency [13] | Potency [14] | Potency [15] | Potency [16] | Potency [17]

C=C1C(=C/C=C2\CCC[C@]3(C)[C@@H]([C@H](C)/C=C/[C@@H](O)C4CC4)CC[C@@H]23)C[C@@H](O)C[C@@H]1O
inactive: max response [1] -35.8% | outcome [2] | Potency [3] | Potency [4] | Potency [8] | Potency [9] | Potency [10] | Potency [11] | Potency [12] | Potency [13] | Potency [14] | Potency [15] | Potency [16] | Potency [17]

CCOC(=O)COc1ccc2c(C)c(CCN(CC)CC)c(=O)oc2c1Cl
active: Potency [17] 15.8 µM
inactive: max response [1] 1.29% | outcome [19] | Potency [3] | Potency [4] | Potency [18] | Potency [8] | Potency [9] | Potency [10] | Potency [12] | Potency [13] | Potency [14] | Potency [15] | Potency [16]

CC(=O)OCC(=O)[C@@]1(OC(C)=O)[C@@H](C)C[C@H]2[C@@H]3C[C@H](F)C4=CC(=O)C=C[C@]4(C)[C@@]3(F)[C@@H](O)C[C@@]21C
inactive: max response [1] -5% | Potency [3] | Potency [4] | Potency [5] | Potency [6] | Potency [18] | Potency [7] | Potency [8] | Potency [9] | Potency [10] | Potency [11] | Potency [12] | Potency [13] | Potency [14] | Potency [15] | Potency [16] | Potency [17]

O=C1OC2(c3ccc(O)cc3Oc3cc(O)ccc32)c2ccccc21
inactive: max response [1] -4.38% | Potency [3] | Potency [4] | Potency [5] | Potency [6] | Potency [18] | Potency [7] | Potency [8] | Potency [9] | Potency [10] | Potency [11] | Potency [12] | Potency [13] | Potency [14] | Potency [15] | Potency [16] | Potency [17]

CC[N+](CC)(CCNC(=O)C(=O)NCC[N+](CC)(CC)Cc1ccccc1Cl)Cc1ccccc1Cl
inactive: max response [1] 3.32% | Potency [3] | Potency [4] | Potency [5] | Potency [6] | Potency [18] | Potency [7] | Potency [8] | Potency [9] | Potency [10] | Potency [11] | Potency [12] | Potency [13] | Potency [14] | Potency [15] | Potency [16] | Potency [17]

C[C@H]1C[C@H]2[C@@H]3CCC4=CC(=O)C=C[C@]4(C)[C@@]3(Cl)[C@@H](O)C[C@]2(C)[C@@]1(O)C(=O)CO
inactive: max response [1] -12.3% | Potency [3] | Potency [4] | Potency [5] | Potency [18] | Potency [7] | Potency [8] | Potency [10] | Potency [11] | Potency [12] | Potency [13] | Potency [14] | Potency [15] | Potency [16] | Potency [17]

O=C1[C@H]2CCCC[C@H]2C(=O)N1CCCCN1CCN(c2nsc3ccccc23)CC1
inactive: max response [1] 2.44% | Potency [3] | Potency [4] | Potency [5] | Potency [8] | Potency [9] | Potency [10] | Potency [11] | Potency [12] | Potency [14] | Potency [16] | Potency [17]
active: Potency [18] 10.6 µM
